Data: article PMC4336329 (PLoS ONE, 2015)
Out of some 310,000 compounds screened, about 14,000 (4.5%) showed an effect of 50% or more. Effects have a minus sign here. The full list was thinned out, with strong results kept by preference.

target: human ether-à-go-go-related gene (hERG) potassium channel (human, UniProt Q12809); assay: primary screen, population patch clamp on CHO cells stably expressing hERG; higher = less effect of the substance
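Further: peak tail current of the secondary pulse compared with the same well before compound.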

Chain of human ether-à-go-go-related gene (hERG) potassium channel (Q12809 whole entry, looked up): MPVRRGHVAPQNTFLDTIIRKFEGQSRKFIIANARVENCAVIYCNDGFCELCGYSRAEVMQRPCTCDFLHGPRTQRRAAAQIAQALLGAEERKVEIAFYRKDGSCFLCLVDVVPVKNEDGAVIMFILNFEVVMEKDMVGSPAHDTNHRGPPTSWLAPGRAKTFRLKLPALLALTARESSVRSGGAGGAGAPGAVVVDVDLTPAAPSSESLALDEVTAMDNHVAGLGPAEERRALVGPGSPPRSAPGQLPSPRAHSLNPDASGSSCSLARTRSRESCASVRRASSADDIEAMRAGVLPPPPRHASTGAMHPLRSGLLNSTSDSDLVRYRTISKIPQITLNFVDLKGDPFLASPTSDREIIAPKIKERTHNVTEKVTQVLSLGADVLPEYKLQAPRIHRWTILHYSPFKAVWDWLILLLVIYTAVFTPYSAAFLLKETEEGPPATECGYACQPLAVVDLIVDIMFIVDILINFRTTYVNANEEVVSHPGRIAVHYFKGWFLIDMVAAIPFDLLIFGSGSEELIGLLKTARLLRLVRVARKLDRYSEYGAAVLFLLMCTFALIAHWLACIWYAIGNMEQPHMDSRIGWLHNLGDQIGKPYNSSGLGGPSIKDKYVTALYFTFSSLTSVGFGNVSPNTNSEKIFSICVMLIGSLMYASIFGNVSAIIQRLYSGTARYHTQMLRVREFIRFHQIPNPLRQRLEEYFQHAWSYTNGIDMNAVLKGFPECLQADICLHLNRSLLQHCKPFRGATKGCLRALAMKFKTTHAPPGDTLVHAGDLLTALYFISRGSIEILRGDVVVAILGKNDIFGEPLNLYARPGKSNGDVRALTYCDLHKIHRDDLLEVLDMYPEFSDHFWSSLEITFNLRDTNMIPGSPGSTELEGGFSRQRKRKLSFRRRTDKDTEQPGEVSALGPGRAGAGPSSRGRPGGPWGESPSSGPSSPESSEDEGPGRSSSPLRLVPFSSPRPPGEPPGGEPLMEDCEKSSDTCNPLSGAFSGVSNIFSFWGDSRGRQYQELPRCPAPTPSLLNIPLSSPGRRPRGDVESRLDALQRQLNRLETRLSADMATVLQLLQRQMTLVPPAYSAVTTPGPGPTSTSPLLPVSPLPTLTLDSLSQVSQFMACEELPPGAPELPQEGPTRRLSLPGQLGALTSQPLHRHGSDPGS

SMILES	hERG current change (%, negative = inhibition) at 10uM [%]
CCN(CC)c1ccc(S(=O)(=O)N2CCOCC2)cc1NC(=O)COC(=O)COc1ccccc1C	12.7
CCCc1nc2c(sc3nc4c(cc32)COC(C)(C)C4)c(=O)n1CCN(CC)CC	-17.8
CN(C)CCN(Cc1cc2cc3c(cc2[nH]c1=O)OCO3)C(=S)NCc1ccco1	-11.4
CCN(CC)CCNc1nc(-c2ccc(OC)cc2)c(-c2ccc(OC)cc2)s1	-52.6
O=c1c(Cc2ccc(Cl)cc2Cl)c(O)ccn1CC(F)(F)F	12.7
O=C(NCc1ccc2c(c1)OCO2)c1cc(-c2ccccn2)nc2ccccc12	4.41
COC(=O)C1=C(c2ccc(F)cc2F)C[C@@H]2CC[C@H]1N2C(=O)NCCOc1ccccc1	-23.5
CSc1nnc(NC(=O)c2nc(S(=O)(=O)Cc3ccccc3)ncc2Cl)s1	0.719
Cc1ccc(-c2nc(CS(=O)CC(=O)NCCCN3CCN(Cc4ccccc4)CC3)c(C)o2)cc1 (stereo not shown)	-38.2
CN1CCN(CCCNC(=O)c2ccc(NC(=O)C3=CSCCO3)cc2)CC1	11.5
COCCn1c(C)cc(C(=O)Cn2nc(C(=O)O)c3ccccc3c2=O)c1C	-3.4
COC(=O)C1C(=O)C=C(Nc2ccc(F)cc2F)CC1c1ccccc1 (stereo not shown)	-16.9
COc1ccc(C(=O)NCC(C)NC(=O)c2ccc(OC)c(Br)c2)cc1Br (stereo not shown)	4.83
CCN(CC)CC(O)Cn1c2ccccc2c2ccccc21 (stereo not shown)	-16
O=C(CSC1=Nc2ccccc2C2=NC(CC(=O)NC3CCCCC3)C(=O)N12)NCc1ccco1 (stereo not shown)	-29.9
CN(C)S(=O)(=O)c1ccc(N2CCCC2)c(C(=O)N2CCN(c3ccc([N+](=O)[O-])cc3)CC2)c1	-76.7
N#Cc1nc(-c2cccs2)oc1NCCc1ccccc1	3.08
OCCNc1nc2ccccc2[nH]1	12.8
CC(C)N(C(=O)CSc1nnc(CSc2ncccn2)n1C)C(C)C	32.8
C[n+]1c2n(c3ccccc31)N=C(c1cc(C(C)(C)C)c(O)c(C(C)(C)C)c1)CS2.[Br-]	-77.6
OCCn1ccc(-c2ccccc2OCc2ccc(F)cc2)n1	4.9
CC(=O)Nc1ccc(S(=O)(=O)N2CCN(Cc3ccncc3)CC2)cc1	-8.67

SMILES	hERG current change (%, negative = inhibition) at 10uM [%]
CCC(=O)N(CCc1ccc(OC)c(OC)c1)Cc1cc2ccc(C)cc2n2nnnc12	-76.8
O=C(N/N=C/c1ccc[nH]1)c1ccc(O)cc1	19.6
Cc1ccccc1-c1nc(CN2CCC(C(=O)NCCCN3CCCC(C)C3)CC2)c(C)o1 (stereo not shown)	28.6
CCN(CCCNC(=O)C1CCC(=O)N1Cc1ccc(C)cc1)c1cccc(C)c1 (stereo not shown)	-24.9
Cc1nc(C)c(-c2csc(NCc3ccco3)n2)s1	-10.9
O=C1CC(c2ccco2)CC(O)=C1C=NCCO (stereo not shown)	7.61
CC(C)c1ccc(/C=C2\SC(=O)N(CC(=O)NCCCn3ccnc3)C2=O)cc1	-76.9
O=C(NCCCn1ccnc1)/C(=C\c1cccnc1)NC(=O)c1ccccc1F	-17.7
COc1ccc(CCNC(=O)CN2CCN(Cc3ccccc3F)C2=O)cc1OC	8.26
COc1ccc(C2c3[nH]c4ccccc4c3C[C@H]3C(=O)N(c4ccccc4C(=O)NCCN4CCOCC4)C(=O)N23)cc1 (stereo partly shown)	-23.7
Cc1cc(NC2CCCCC2)n2c(n1)nc1ccccc12	-55.1
CC(C)(C)c1cc(CN2CCC(O)CC2)cc(C(C)(C)C)c1O	-70.1
O=C(NCc1ccco1)c1ccc(N2CCCC2=O)cc1	4.3
O=C(COC(=O)c1cccnc1Cl)NCC1CCCO1 (stereo not shown)	10.8
COc1ccccc1NS(=O)(=O)c1ccc(Cl)cc1	-19.5
Cc1ccc(OCC(=O)N(Cc2ccco2)C2CCS(=O)(=O)C2)cc1C (stereo not shown)	-38.8
O=C(CNC(=O)c1ccccc1Cl)NC1CCN(Cc2ccccc2)CC1	13.1
COC(=O)C1Sc2[nH]c(=O)sc2C(c2ccc(Cl)cc2)C1C(=O)OC (stereo not shown)	-67
CCN1CCN(C(=O)c2ccc3c(c2)N(Cc2ccc(F)cc2)C(=O)c2ccccc2S3=O)CC1 (stereo not shown)	-9.09
O=C(C[n+]1ccc(C(=O)N/N=C/c2ccc(O)cc2)cc1)c1ccccc1.[Br-]	-6.07
CC(C)CCN(Cc1ccco1)S(=O)(=O)c1ccc(-c2ccc(=O)[nH]n2)s1	-0.664
Cc1cc(N2CCN(c3ccccc3)CC2)nc(NCc2ccccc2)n1	4.25

SMILES	hERG current change (%, negative = inhibition) at 10uM [%]
CC(=O)Nc1ccc(NC(=O)CN2CCCC(C)C2)c(Cl)c1 (stereo not shown)	-5.17
Cc1ccc([N+](=O)[O-])c(OCCCN2CCC(Cc3ccccc3)CC2)c1.O=C(O)C(=O)O	-89.6
Cc1ccc2c(c1)N(CC(=O)N1CCCCC1)C(=O)C(C)O2 (stereo not shown)	11.9
CCN(CC)CCN(C(=O)c1ccc2c(c1)OCCO2)c1nc2cc3c(cc2s1)OCO3.Cl	-67.3
COc1ccccc1/C=C/C(=O)NCC(=O)N/N=C(/C)c1ccco1	7.74
CN(C)CCC#CC(O)(c1ccccc1)c1ccccc1	-32.1
Cc1sc2nc(CSc3ccccc3)nc(N3CCN(C)CC3)c2c1C	-58.5
C/C(=C\c1ccccc1)CN1CCC(C(=O)N2CCC(C)CC2)CC1.O=C(O)C(=O)O	-63
O=C(CCl)NN=C(c1ccccc1)c1ccccc1	0.333
O=C(NCc1cccnc1)c1ccc(Cl)c(S(=O)(=O)N2CCCCCC2)c1	-36.2
Br.CCCN(CCC)C1CCc2cccc(O)c2C1 (stereo not shown)	-10.6
CC(C)Oc1ccc(-c2nc(NCC3CCCO3)c3ccccc3n2)cc1 (stereo not shown)	-27.4
O=C(O)C1=C[C@@H](C2CC2)C[C@@H](OCc2ccc(CO)cc2)O1	21.4
CC(C)CN1CCN(Cc2ccc(C(F)(F)F)cc2)CC1CCO (stereo not shown)	-56.6
O=C(O)CCn1c2c(c3ccccc31)CCCC2	25.3
CC(OC(=O)c1ccc(-n2cnnn2)cc1)C(=O)Nc1ccccc1F (stereo not shown)	-23.2
CCN(CC)CCOc1nnc(-c2ccc(C)cc2)c2ccccc12	-67.7
COc1ccccc1-n1c(=O)c2c3c(sc2n2c(=S)[nH]nc12)CCC3	21.1
CC(=O)c1c(C(C)=O)c(C)n(C2CCCCC2)c1C	2.97
CCOC(=O)C1CCCN(CCC(=O)Nc2cccc(C)c2)C1.Cl (stereo not shown)	-24.5
